Experimental data reported in PubChem BioAssay (EPA / NIEHS).
Inconclusive results are not listed. Active and inactive are the calls of the source. Rule for the calls, unless noted: active = hit-call score of the fitted dose curve at least 0.9, where 1 is the maximum; inconclusive = response in the unintended direction; inactive = score below 0.9.

What was measured:
[1] = CEETOX_H295R_ESTRADIOL_noMTC: CeeTox H295R High-throughput Steroidogenesis Assay for Estradiol, maximum tolerated concentration (MTC) filtered results only (AID 2283919; active = hit-call score of the fitted dose curve at least 0.9, where 1 is the maximum; inactive = score below 0.9); conditions: actives raise or lower the signal
Outline: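 H295R human adrenal cells pre-stimulated 48 h with 10 uM forskolin, then exposed 48 h to chemical (0.1% DMSO final). Estradiol in medium measured by HPLC-MS/MS after MTBE extraction and dansyl derivatization; bidirectional fit versus DMSO, concentrations not MTT-filtered.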

[2] = CEETOX_H295R_ESTRONE_noMTC: CeeTox H295R High-throughput Steroidogenesis Assay for Estrone, maximum tolerated concentration (MTC) filtered results only (AID 2283921; active = hit-call score of the fitted dose curve at least 0.9, where 1 is the maximum; inactive = score below 0.9); conditions: actives raise or lower the signal
Outline: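 H295R cells prestimulated 48 h with 10 uM forskolin, then exposed 48 h to chemical in 0.1% DMSO; medium estrone measured by HPLC-MS/MS after MTBE extraction and dansyl derivatization, fitted bidirectionally versus DMSO without MTT-based MTC filtering.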

[3] = CEETOX_H295R_TESTO_noMTC: CeeTox H295R High-throughput Steroidogenesis Assay for Testosterone (TESTO), maximum tolerated concentration (MTC) filtered results only (AID 2283924; active = hit-call score of the fitted dose curve at least 0.9, where 1 is the maximum; inactive = score below 0.9); conditions: actives raise or lower the signal
Outline: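 H295R cells prestimulated 48 h with 10 uM forskolin, then exposed 48 h to chemicals in 0.1% DMSO final. Testosterone in medium quantified by MTBE extraction and HPLC-MS/MS; bidirectional fit versus DMSO, concentrations […] filtered by MTT-based maximum tolerated concentration.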

[4] = molecular target: PGR (gene 5241) (UniProt P06401); assay: TOX21_PR_BLA_Followup_Antagonist_ratio: Tox21 HEK293 Progesterone Receptor (PR) Antagonism Beta-lactamase Follow-Up Assay, Ratio (AID 2283934)
Outline: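 HEK293T PR-UAS-bla, 2% CS-FBS; 6 hr plating, then cpd + R5020 (1 nM final), 16 hr 37C/5% CO2. B/G FRET substrate 2 h RT. Ratio ch2/ch1 vs DMSO; CellTiter-Glo viability multiplexed, autofluorescence checked.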

[5] = TOX21_PR_BLA_Followup_Agonist_viability: Viability Assessment in the Tox21 HEK293 Progesterone Receptor (PR) Agonism Beta-lactamase Follow-Up Assay (AID 2283935);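 note: cells exposed to compound for 16 hr at 37 °C; signal loss means lower viability so actives are cytotoxic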
Outline: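 HEK293T PR-UAS-bla, 3,000 cells/well, 2% CS-FBS; 6 hr pre-incubation; cpd in DMSO, 16 hr 37C; LiveBLAzer 2 hr RT, then CellTiter-Glo 30 min RT, luminescence. Decrease = lost viability.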

[6] = TOX21_PR_BLA_Followup_Antagonist_viability: Viability Assessment in the Tox21 HEK293 Progesterone Receptor (PR) Antagonism Beta-lactamase Follow-Up Assay (AID 2283936);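 note: hits lower the luminescence signal meaning cytotoxicity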
Outline: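 PR-UAS-bla HEK293T cells (3,000/well, 2% charcoal-stripped FBS) given compound plus R5020 agonist, 16 h at 37C. CellTiter-Glo added after bla read, 30 min at room temperature; luminescence loss indicates cytotoxicity.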

[7] = molecular target: PGR (gene 5241) (UniProt P06401); assay: TOX21_PR_LUC_Followup_Antagonist: Tox21 HEK293 Progesterone Receptor (PR) Antagonism Luciferase Follow-Up Assay (AID 2283938);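 note: curve fitted upward as signal gain over DMSO baseline despite antagonist label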
Outline: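 HEK293-PR-A-luc cells, 3,000/well, preincubated 5 h at 37C before compound addition in DMSO; 16 h compound exposure at 37C. ONE-Glo luciferase luminescence read after 30 min at room temperature, fitted relative to DMSO baseline.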

[8] = molecular target: T1, Thyroid hormone receptor alpha (Rattus norvegicus) + Thyroid hormone receptor beta (Rattus norvegicus) (UniProt P18113+P63059); assay: TOX21_TR_LUC_GH3_Agonist_Followup: Tox21 GH3 Thyroid Hormone Receptor Agonism Luciferase Follow-Up Assay (AID 2283939)
Outline: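 Rat GH3 cells (1,500/well) in serum-free assay medium, treated with 15-point series, 92 uM to 5 nM final, for 24 h at 37C. Luciferase via ONE-Glo luminescence; gain of signal fitted against DMSO, T3 positive control.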

[9] = molecular target: THRA (gene 7067) (UniProt P10827); assay: TOX21_TRA_COA_Agonist_Followup_ratio: Tox21 Thyroid Hormone Receptor alpha Agonism through Coactivator Recruitment Follow-Up Assay, Ratio (AID 2283948; active = hit-call score of the fitted dose curve at least 0.9, where 1 is the maximum; inactive = score below 0.9)
Outline: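 Cell-free TR-FRET: GST-tagged TRα LBD (2.5 nM) with 0.10% BSA and compound, then fluorescein-SRC-2 peptide (200 nM) and Tb-anti-GST antibody (2 nM). Readout 520:495 nm ratio (ex 340 nm), normalized to DMSO (0%) and T3 (100%).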

[10] = molecular target: THRB (gene 7068) (UniProt P10828); assay: TOX21_TRB_COA_Agonist_Followup_ratio: Tox21 Thyroid Hormone Receptor beta Agonism through Coactivator Recruitment Follow-Up Assay, Ratio (AID 2283963; active = hit-call score of the fitted dose curve at least 0.9, where 1 is the maximum; inactive = score below 0.9)
Outline: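 Agonism is measured as coactivator recruitment in a purified-protein TR-FRET format, using GST-TRβ LBD at 5.0 nM, fluorescein-SRC-2 peptide at 200 nM and Tb-labeled anti-GST antibody at 2 nM. Values are 520:495 nm ratios relative to DMSO (0%) and T3 (100%).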

[11] = molecular target: Retinoic acid receptor RXR-alpha (Homo sapiens) (UniProt P19793); assay: TOX21_TR_RXR_BLA_Agonist_Followup_ratio: Tox21 Thyroid Hormone Receptor beta Retinoid X Receptor alpha (RXRa) Agonism Beta-lactamase (BLA) Follow-Up Assay, Ratio (AID 2283968)
Outline: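 HEK293T RXRa-bla, qHTS; cpd 11-pt conc. in triplicate, 16 h 37C/5% CO2; CCF4-AM 2 h RT; ratio 460:530 nm; agonist direction vs DMSO; 9-cis retinoic acid as positive control.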

[12] = molecular target: T1, Thyroid hormone receptor alpha (Rattus norvegicus) + Thyroid hormone receptor beta (Rattus norvegicus); assay: TOX21_TR_LUC_GH3_Antagonist_Followup: Tox21 GH3 Thyroid Hormone Receptor Antagonism Luciferase Follow-Up Assay (AID 2283942)
Outline: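 Confirmatory qHTS, antagonist mode: T3 (1.0 nM final) + test cpd, 15 conc, 92 uM–5nM final, GH3 rat pituitary line, 24 h, 37C. Luc reporter, RLU vs DMSO.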

[13] = molecular target: THRB (gene 7068) (UniProt P10828); assay: TOX21_TRB_BLA_Antagonist_Followup_ratio: Tox21 Thyroid Hormone Receptor beta Antagonism Beta-lactamase (BLA) Follow-Up Assay, Ratio (AID 2283958)
Outline: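 HEK293T TRb-bla (GAL4 DBD + hTRβ LBD), 2% cs-FBS phenol red-free DMEM, 5 h attach; cpds 11-pt triplicate, 18 h 37C; CCF4-AM 2 h RT; 460/530 ratio vs DMSO; CellTiter-Glo viability same wells.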

[14] = TOX21_TRB_BLA_Antagonist_Followup_viability: Viability Assessment in the Tox21 Thyroid Hormone Receptor beta Antagonism Beta-lactamase (BLA) Follow-Up Assay (AID 2283961)
Outline: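 HEK293T cells with GAL4-human TRβ LBD and UAS-bla reporter, 3,000 cells/well in 2% charcoal-stripped FBS medium; 11-point concentrations in triplicate, 18 h at 37C. Viability from ATP by CellTiter-Glo luminescence, 30 min RT, same plates.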

[15] = molecular target: THRB (gene 7068) (UniProt P10828); assay: TOX21_TRB_COA_Antagonist_Followup_ratio: Tox21 Thyroid Hormone Receptor beta Antagonism through Coactivator Recruitment Follow-Up Assay, Ratio (AID 2283967)
Outline: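 Test compound was incubated with 5.0 nM GST-TRβ LBD in 0.10% BSA. Then 200 nM fluorescein-SRC-2 peptide and 2 nM terbium anti-GST antibody were added. TR-FRET (520:495 nm) was measured and normalized to DMSO and T3 controls.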

THRB (gene 7068), sequence (P10828 whole entry, looked up, the tested form may be a part): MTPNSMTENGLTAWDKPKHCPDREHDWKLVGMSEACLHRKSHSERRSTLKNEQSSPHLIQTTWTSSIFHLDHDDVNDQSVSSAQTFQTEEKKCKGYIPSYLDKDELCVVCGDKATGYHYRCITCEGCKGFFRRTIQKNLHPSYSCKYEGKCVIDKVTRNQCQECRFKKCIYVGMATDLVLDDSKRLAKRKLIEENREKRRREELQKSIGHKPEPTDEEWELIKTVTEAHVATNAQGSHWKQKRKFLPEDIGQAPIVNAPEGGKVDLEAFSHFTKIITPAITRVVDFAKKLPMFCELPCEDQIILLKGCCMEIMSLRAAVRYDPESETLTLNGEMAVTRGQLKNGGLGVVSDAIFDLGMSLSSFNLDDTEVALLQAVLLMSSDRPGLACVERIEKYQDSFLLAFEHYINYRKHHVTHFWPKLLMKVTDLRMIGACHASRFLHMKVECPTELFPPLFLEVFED
PGR (gene 5241), sequence (P06401 whole entry, looked up): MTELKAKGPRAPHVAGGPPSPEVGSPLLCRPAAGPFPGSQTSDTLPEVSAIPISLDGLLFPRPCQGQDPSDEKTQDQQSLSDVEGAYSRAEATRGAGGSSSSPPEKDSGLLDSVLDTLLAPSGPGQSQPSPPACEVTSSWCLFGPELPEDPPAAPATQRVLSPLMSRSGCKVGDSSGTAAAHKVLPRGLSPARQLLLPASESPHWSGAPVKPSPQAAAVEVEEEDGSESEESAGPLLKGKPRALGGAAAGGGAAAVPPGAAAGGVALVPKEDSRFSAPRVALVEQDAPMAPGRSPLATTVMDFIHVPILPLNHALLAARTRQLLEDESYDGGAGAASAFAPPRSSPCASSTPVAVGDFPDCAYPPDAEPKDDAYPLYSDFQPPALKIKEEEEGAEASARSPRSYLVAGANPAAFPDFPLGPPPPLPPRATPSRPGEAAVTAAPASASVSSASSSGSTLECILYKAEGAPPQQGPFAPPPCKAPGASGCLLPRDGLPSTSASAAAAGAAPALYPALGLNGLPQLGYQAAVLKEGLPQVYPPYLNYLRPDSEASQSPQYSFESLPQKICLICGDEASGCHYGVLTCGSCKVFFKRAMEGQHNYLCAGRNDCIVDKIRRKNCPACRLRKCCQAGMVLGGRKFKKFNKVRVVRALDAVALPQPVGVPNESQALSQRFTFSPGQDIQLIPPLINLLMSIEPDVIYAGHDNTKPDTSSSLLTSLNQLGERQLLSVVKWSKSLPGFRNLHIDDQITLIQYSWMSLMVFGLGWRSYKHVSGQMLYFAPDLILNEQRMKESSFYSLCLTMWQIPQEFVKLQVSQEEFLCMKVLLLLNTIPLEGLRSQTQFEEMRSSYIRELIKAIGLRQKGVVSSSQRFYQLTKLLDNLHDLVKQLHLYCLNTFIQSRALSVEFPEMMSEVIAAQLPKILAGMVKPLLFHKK
THRA (gene 7067), sequence (P10827 whole entry, looked up, the tested form may be a part): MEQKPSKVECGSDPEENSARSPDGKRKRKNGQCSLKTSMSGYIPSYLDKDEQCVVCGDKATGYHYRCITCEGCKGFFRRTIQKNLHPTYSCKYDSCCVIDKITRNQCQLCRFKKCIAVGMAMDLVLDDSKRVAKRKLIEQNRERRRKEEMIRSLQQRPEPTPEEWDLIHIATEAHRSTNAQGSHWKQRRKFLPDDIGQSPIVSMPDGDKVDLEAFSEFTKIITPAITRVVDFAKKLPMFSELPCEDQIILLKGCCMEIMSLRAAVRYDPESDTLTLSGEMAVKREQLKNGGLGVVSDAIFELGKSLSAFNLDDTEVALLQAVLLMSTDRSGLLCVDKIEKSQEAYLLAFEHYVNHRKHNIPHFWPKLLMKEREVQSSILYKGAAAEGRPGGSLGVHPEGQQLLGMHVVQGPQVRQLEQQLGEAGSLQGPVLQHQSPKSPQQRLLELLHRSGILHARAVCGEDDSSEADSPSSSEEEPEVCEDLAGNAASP
Retinoic acid receptor RXR-alpha (Homo sapiens), sequence (P19793 whole entry, looked up): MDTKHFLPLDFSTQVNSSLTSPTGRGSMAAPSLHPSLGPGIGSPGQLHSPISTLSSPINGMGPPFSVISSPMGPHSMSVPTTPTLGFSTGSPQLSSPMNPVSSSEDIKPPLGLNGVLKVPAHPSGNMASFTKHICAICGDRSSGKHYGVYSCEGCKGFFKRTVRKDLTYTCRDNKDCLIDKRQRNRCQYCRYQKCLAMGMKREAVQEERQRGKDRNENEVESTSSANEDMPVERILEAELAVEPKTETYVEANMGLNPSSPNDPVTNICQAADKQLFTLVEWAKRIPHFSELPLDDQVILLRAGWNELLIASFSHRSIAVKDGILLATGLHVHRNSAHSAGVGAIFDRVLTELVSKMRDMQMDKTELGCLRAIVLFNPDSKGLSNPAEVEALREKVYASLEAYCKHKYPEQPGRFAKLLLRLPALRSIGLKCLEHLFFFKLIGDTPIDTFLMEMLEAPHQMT
T1 sequence (P63059 whole entry, looked up): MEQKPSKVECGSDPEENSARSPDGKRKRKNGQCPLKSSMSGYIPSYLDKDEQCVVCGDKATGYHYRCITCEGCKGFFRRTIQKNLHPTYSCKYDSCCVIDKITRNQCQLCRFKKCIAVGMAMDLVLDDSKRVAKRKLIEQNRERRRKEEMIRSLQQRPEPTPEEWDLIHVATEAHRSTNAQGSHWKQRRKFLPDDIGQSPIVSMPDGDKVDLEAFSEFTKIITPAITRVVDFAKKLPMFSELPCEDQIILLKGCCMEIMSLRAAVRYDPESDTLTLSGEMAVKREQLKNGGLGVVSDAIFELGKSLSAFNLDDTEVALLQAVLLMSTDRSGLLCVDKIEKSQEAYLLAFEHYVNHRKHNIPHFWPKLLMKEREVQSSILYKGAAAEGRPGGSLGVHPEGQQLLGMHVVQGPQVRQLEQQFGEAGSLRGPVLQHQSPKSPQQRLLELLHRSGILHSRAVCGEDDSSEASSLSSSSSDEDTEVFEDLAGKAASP
T1 sequence (P18113 whole entry, looked up): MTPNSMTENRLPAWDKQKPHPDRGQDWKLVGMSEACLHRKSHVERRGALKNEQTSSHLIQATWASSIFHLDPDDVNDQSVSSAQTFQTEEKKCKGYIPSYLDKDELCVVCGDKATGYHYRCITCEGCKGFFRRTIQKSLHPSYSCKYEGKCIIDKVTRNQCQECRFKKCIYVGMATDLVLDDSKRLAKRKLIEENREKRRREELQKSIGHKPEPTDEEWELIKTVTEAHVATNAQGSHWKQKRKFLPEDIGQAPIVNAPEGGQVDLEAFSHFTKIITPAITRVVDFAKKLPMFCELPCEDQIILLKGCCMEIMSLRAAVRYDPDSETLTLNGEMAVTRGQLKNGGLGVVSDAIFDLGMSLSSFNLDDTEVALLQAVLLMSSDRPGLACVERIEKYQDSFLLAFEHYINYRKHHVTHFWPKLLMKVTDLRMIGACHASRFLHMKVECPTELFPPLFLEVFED

Nc1nc(=S)c2[nH]cnc2[nH]1
outcome [1]: inactive | outcome [2]: inactive | AC50 [3]: 74.5 µM (active)

NC(=Nc1ccccc1)Nc1ccccc1
outcome [1]: inactive | outcome [2]: inactive

O=C(Oc1ccccc1)c1cccc(C(=O)Oc2ccccc2)c1
outcome [3]: inactive

CC(=O)[C@@]1(O)CC[C@H]2[C@@H]3CCC4=CC(=O)CC[C@]4(C)[C@H]3CC[C@@]21C
outcome [4]: inactive | outcome [5]: inactive | outcome [6]: inactive | outcome [7]: inactive

Cc1occc(=O)c1O
outcome [8]: inactive | outcome [9]: inactive | outcome [10]: inactive | outcome [11]: inactive

Nc1nc(Cl)nc2c1ncn2[C@H]1C[C@H](O)[C@@H](CO)O1
outcome [12]: inactive | outcome [13]: inactive | outcome [14]: inactive | outcome [15]: inactive
